Source: PubChem (National Center for Advancing Translational Sciences (NCATS))
Pf Dd2 inh: qHTS Primary assay for Inhibitors of Plasmodium falciparum Dd2 growth in vitro. P. falciparum Dd2 growth, SYBR Green, 72 h. Potency, µM (series often up to 28.9 µM), for the others: at the highest dose activity, negative = inhibition, most hits filed as inhibitors. hit rate 4.3% among 120,000. AID 1347417, 2020; active means well fitted inhibition curve with a large enough effect;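 further: plate controls were DMSO vehicle for no effect and reference drug for full effect; nearly all actives have a fitted effect of over 65% in size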
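Readout: SYBR Green fluorescence, 485 nm excitation, 535 nm emission, after ~16 h lysis at 37C. Before that, Dd2-infected red cells (2.5% hematocrit) grew 72 h with compound, 29 uM top final concentration.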
Numbers without * were called inactive; i = inactive; [ ] = dose if it differs, or a comment. Shown is part of a subset that was picked to be rich in hits. Potency means the concentration at half of the fitted maximal effect.

SMILES | Pf Dd2 inh
Cc1nnc(N2CCC(C(=O)NCc3cccc(Cl)c3)CC2)c2nn(-c3ccccc3)c(C)c12 | -1%
CCOc1ccc(-c2nnc(SCC(=O)NC3CCCC3)nc2-c2ccc(OCC)c(OC)c2)cc1OC | 91%
CC(C)Cn1nc2n(c1=O)CCN(S(=O)(=O)c1ccc(C(C)(C)C)cc1)CC2 | 11µM*
CC1=C[C@@H](CO)[C@H](C(C)C)C[C@H]1Cc1nnc(Cc2c[nH]c3ccccc23)o1 | i
COc1ccc(C(=O)N2CC[C@H]3COC(=O)N3c3ccccc3C2)cc1 | 23%[44.1 µM]
Cc1ccccc1CSc1nc2cccnc2n1Cc1ccc(C(=O)NC2CC2)cc1 | i
O=C(Nc1ccc(Cl)c(-c2nc3ccccc3o2)c1)c1ccc(-c2cccc([N+](=O)[O-])c2)o1 | -12%
CCn1ccc(C(=O)N2C[C@@H](Oc3ccccc3)C[C@@H]2C(=O)NCCOC)n1 | -19%
COc1ccc(CN2CCC3(CC2)CC(O)CCO3)cc1OC (centres undefined) | 2%
Cc1cnc(C(=O)N[C@@H]2CCC[C@@H]2C(=O)N2CCCCC2)cn1 | -13%
COc1ccc(-c2cc3ccc(O)c(CN4CCCC4)c3oc2=O)cc1 | 5.6µM*
CCCn1c2ccc(F)cc2c2nnc(SCCN3CCCCC3)nc21 | 7.9µM*
O=C(NCc1nnc2ccc(-c3ccccc3)nn12)c1ccc(F)c(F)c1 | i
O=C1NCCOCCCN(C(=O)NC2CCCCC2)[C@H]2CCC[C@@H]12 | 1%
CN(C)S(=O)(=O)c1ccc(C(=O)NCCSc2c(-c3ccc(Cl)cc3)[nH]c3ccccc23)cc1 | 8.9µM*
COc1ccc(C(=O)NCC(c2ccc(Cl)cc2)N2CCCCC2)cc1 (centres undefined) | -10%
O=C1CC(c2noc(-c3ccc4c(c3)OCO4)n2)CN1c1ccc(F)cc1 (centres undefined) | 49%
CC(=O)NC1CCCc2c1[nH]c1c(Cl)cccc21 (centres undefined) | 6%
CC(C)CNC(=O)N1CCC(N2CC3CC(C2)[C@H]2CCCC(=O)N2C3)CC1 (some centres undefined) | 1%
O=C(c1ccc(-c2ccc(N3CCSCC3)nc2)cc1)N1CCCCC1 | i
COc1ccc(C(=O)NC[C@@H]2C=C(C)[C@H](CC(=O)N3CCOCC3)C[C@H]2C(C)C)cc1 | -30%[44.1 µM]
CCc1ccc(-c2cn3c(n2)sc2cc(C(=O)NC4CCCCCC4)ccc23)cc1 | 8%
Cc1ccccc1Cn1cc(-c2ccncc2)cc1C(=O)N(C)Cc1ccco1 | 3.5µM*
CCCOc1ccc(C(=O)Nc2sc3c(c2C(=O)OCC)CCCCC3)cc1 | i
CCOc1ccc(NC(=O)CC2C(=O)N(c3ccccc3)C(=O)N2C2CCCC2)cc1 (centres undefined) | -10%
SMILES | Pf Dd2 inh
O=C1NC2(Cc3ccccc31)CN(Cc1cccnc1)C2 | 9%[44.1 µM]
COc1ccc(CC(=O)N2CCC(c3n[nH]c(=O)n3Cc3ccc(OC)cc3)CC2)cc1 | 13µM*
O=C1NC2(CCCN(Cc3ccc(OC(F)(F)F)cc3)C2)Oc2ccccc21 (centres undefined) | i
COCCOc1cc(=O)n2c(c1C(=O)NCc1ccc(C)cc1)CCOCC2 | -14%
CN1c2cc(C(=O)Nc3cccc(F)c3)ccc2C(=O)N2CCCCCC21 (centres undefined) | 12%
COc1ccccc1Nc1ncc2c(n1)CCN(Cc1ccc(C)s1)C2 | 69%
COc1ccc(-c2cn3cccnc3n2)cc1NC(=O)c1ccccc1C(F)(F)F | -7%
COc1ccc(-c2nc(C(C)C)nc3c2CCN(C(=O)c2ccccc2)CC3)cc1 | -17%
O=C(NCc1cccnc1)[C@@H]1C[C@@H](O)CN1C1CCN(C(=O)Cc2cccc(F)c2)CC1 | -13%
CCCN(CCC)CCNC(=O)C1CCN(c2nc3ccc(CC)cc3s2)CC1 | 7.1µM*
CCc1cccc(NC(=O)Nc2ccc3c(c2)N(C)C(=O)c2ccccc2S3)c1 | i
Cn1nc(C(=O)N2CCCOCCNC(=O)CC2)c2ccccc21 | 8%
COCCS(=O)(=O)c1ncc(CN(C)C(C)c2ccon2)n1Cc1ccccc1 (centres undefined) | -4%
O=C(NCCc1ccccc1)C1CCCN(C2CCN(Cc3ccccc3F)CC2)C1 (centres undefined) | i
Fc1ccc2nc(CO[C@H]3CN(Cc4ccccc4)C[C@H]3F)[nH]c2c1 | 13µM*
Cc1ccccc1Nc1c(-c2ccc(N3CCOCC3)cc2)nc2ccc(Cl)cn12 | 8.9µM*
O=C(CN1CCCC1=O)NCc1ccc(F)cc1Cl | 6%
O=C1NCCCCCN(Cc2cn[nH]c2-c2ccc(F)cc2)[C@H]2CCC[C@@H]12 | i
CCC(=O)N1C(C(=O)NCC2CCCO2)COC12CCC(C)CC2 (centres undefined) | -6%
COC[C@@H]1CN(C(=O)c2ccc(C#N)cc2)C[C@H]1c1nc(C)no1 | 20%
CN(Cc1ccc(F)cc1)C(=O)Cc1cccc(Cl)c1 | -29%[44.1 µM]
CCOCCCn1c(=N)c(S(=O)(=O)c2ccc(C)cc2)cc2c(=O)n3cccc(C)c3nc21 | -6%
O=C(Cn1cccc1-c1nc(-c2ccccc2)no1)NCc1ccc(F)cc1Cl | i
OCCCc1nc2n(n1)C(c1cccc(Cl)c1)C=C(c1ccccc1)N2 (centres undefined) | i
CCOCC(=O)N1CCC2(CC1)CC(N(Cc1ccc(F)cc1)C1CC1)CCO2 (centres undefined) | -33%
SMILES | Pf Dd2 inh
CC(C)C1c2nccn2CCCN1C(=O)Cn1c(=O)oc2ccccc21 (centres undefined) | -19%
COc1ccc(Cl)cc1C(=O)Nc1ccc(-c2nnc3n2CCCCC3)cc1 | 4%
COc1ccc2[nH]cc(CCNC(=O)Nc3c(C)cccc3C)c2c1 | i
COc1ccc(NC(=O)Cn2nnc3sc4c(c3c2=O)CCC(C)C4)c(OC)c1 (centres undefined) | 19%
Cc1ccccc1-c1nccn2c(C3CN(C(=O)c4cc5ccccc5[nH]4)C3)ncc12 | 11µM*
O=C(CCC1CCCN(Cc2cccn2-c2nccs2)C1)Nc1ccccc1F (centres undefined) | 7.1µM*
CCOc1ccc(CC(=O)N2CCC(Oc3ncccc3C(=O)N3CCCCC3)C2)cc1 (centres undefined) | -3%
CC1CCc2sc(C(=O)N(C)Cc3cc(-c4ccncc4)no3)cc2C1 (centres undefined) | -10%
CCOc1ccc(NC(=O)Cn2cc(C(=O)c3ccccc3)c(=O)c3cc4c(cc32)OCO4)cc1 | -1%
CN1CCC(N2CC3(C2)C(=O)N(C)C(=O)[C@@H]2C[C@@H](O)CN23)CC1 | 15%[44.1 µM]
CS(=O)(=O)c1ccc(OCC2(CNCc3cccnc3)C[C@@H](O)[C@@H](O)C2)cc1 (some centres undefined) | 34%
COc1cccc(N2CC3(CN(CCOc4ccccc4)C(=O)O3)C2)c1 | 16%[44.1 µM]
COc1cccc(C(=O)N2CCCCC2c2nc(-c3cnccn3)n[nH]2)c1 (centres undefined) | -10%
CCc1ncc(C(=O)NC(c2ccc(C)cc2)c2cccs2)cn1 (centres undefined) | 10µM*
Cc1noc(-c2cn(C3CCN(C(=O)c4ccsc4)CC3)nn2)n1 | i
CC1CCN(C(=O)c2ccccc2OCC2CCCN(C3CCSCC3)C2)CC1 (centres undefined) | i
CC(=O)N1CCC(N(CCCOC(C)C)C(=O)Nc2ccc(C)c(C)c2)CC1 | 4%
